The first assay addresses T1, GST-NST2(1-184) (Arabidopsis thaliana, UniProt Q9M274 1-184).
T1 sequence: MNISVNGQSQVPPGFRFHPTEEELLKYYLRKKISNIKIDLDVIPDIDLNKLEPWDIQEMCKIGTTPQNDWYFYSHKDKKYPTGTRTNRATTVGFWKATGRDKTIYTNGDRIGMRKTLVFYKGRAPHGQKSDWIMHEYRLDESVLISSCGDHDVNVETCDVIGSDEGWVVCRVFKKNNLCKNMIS
In words: universal protein binding microarray (PBM); transcription factors of Arabidopsis thaliana; high values mean tight binding. The conditions noted are these: protein: recombinant; tags: GST; chain copies: 2; dsDNA, one strand shown. A digest of the protocol:
(§1)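 For zinc-finger proteins, zinc acetate was added while GST-tagged NAC-domain, full-length or DNA-binding-domain proteins were induced in cells. Purification used glutathione–Sepharose 4B, and quantification used A280 or anti-GST western blot. Custom all-10-mer Agilent 4 × 180K arrays, made double-stranded by primer extension, each received a protein at 200 to 500 nM final in duplicate. Scoring covered gapped and ungapped 8-mers, with binding given as the normalised enrichment score (E-score).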
Chain of GST-WRKY1(266-371) (Q9SI37 266-371): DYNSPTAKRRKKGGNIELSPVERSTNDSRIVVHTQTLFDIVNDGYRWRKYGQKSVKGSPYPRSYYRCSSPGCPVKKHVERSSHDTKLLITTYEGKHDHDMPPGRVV
As to GAGTTGAC, the binding signal came out at 0.102 E-score.

For the sequence AATTGACT, the binding signal worked out at 0.125 E-score.

For TCAAGTCA, the binding signal came to 0.057 E-score.

Regarding CTTAAGGA, the binding signal came out at 0.0872 E-score.

As to GAAGTAAC, the binding signal was 0.301 E-score.

CGTCAAAG: the binding signal came to 0.102 E-score.

Consider GTCAAGAA, for which the binding signal came out at 0.0986 E-score.

For the sequence AAAGTCAA, the binding signal was determined as 0.0787 E-score.

Turning to AAGTCAAG, the binding signal came out at 0.0657 E-score.

For the sequence AAGGAAGC, the binding signal is 0.185 E-score.

For CGAAGGAA, the binding signal worked out at 0.17 E-score.

Take GCGTCAAC: the binding signal stood at 0.0734 E-score.

Take AGTCAGAA: the binding signal worked out at 0.119 E-score.

Regarding AGGAAAGG, the binding signal worked out at 0.064 E-score.

In the next assay the target is T2, GST-NTL8 NAC domain (Arabidopsis thaliana, UniProt Q9XIN7 14-156).
T2 sequence: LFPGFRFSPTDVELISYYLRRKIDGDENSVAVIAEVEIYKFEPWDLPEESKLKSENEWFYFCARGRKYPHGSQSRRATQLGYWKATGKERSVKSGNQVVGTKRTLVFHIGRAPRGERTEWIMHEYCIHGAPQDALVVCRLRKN
The assay is described as above. To be noted: protein: recombinant; tags: GST; chain copies: 2; dsDNA, one strand shown. A digest of the protocol:
as §1
Turning to GGGGAAAC, the binding signal stood at 0.412 E-score.

As to CTTAGTCA, the binding signal was 0.091 E-score.

In the case of AGGGAAAG, the binding signal is 0.473 E-score.

On to CTTAAGGA, for which the binding signal stood at 0.179 E-score.

Consider GAAGTAAC, for which the binding signal stood at 0.413 E-score.

Take ACTGACCT: the binding signal came to 0.109 E-score.

As for GGGGTCAA, the binding signal came to 0.154 E-score.

For AAGGAAGC, the binding signal worked out at 0.188 E-score.

Regarding CGAAGGAA, the binding signal came out at 0.459 E-score.

On to GGGGGAAA, for which the binding signal is 0.472 E-score.

As to GCTTTCCC, the binding signal was determined as 0.423 E-score.

TAGGGAAA: the binding signal was 0.438 E-score.

On to CCTTTGAC, for which the binding signal worked out at 0.0589 E-score.

As to AGGAAAGG, the binding signal was determined as 0.44 E-score.

On to CTTGACCC, for which the binding signal is 0.0908 E-score.

For the sequence TCAGTCAA, the binding signal stood at 0.0655 E-score.

Turning to CTGACTTC, the binding signal was found to be 0.113 E-score.

The target in the next assay is T3, GST-SND1(1-203) (Arabidopsis thaliana, UniProt Q9LPI7 1-203).
T3 sequence: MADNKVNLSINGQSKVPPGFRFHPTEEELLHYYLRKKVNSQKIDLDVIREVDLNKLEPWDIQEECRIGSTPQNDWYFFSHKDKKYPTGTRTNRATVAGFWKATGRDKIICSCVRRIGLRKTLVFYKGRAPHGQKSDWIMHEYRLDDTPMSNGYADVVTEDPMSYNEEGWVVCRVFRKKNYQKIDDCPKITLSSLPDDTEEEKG
The description is as above. The conditions noted are these: protein: recombinant; tags: GST; chain copies: 2; dsDNA, one strand shown. A digest of the protocol:
as §1
As for GGGGAAAC, the binding signal is 0.209 E-score.

Turning to CTTAGTCA, the binding signal is 0.118 E-score.

Regarding AGCGTTGA, the binding signal came out at 0.0527 E-score.

Turning to GTCAAAGA, the binding signal was found to be 0.167 E-score.

Consider GAGTTGAC, for which the binding signal amounted to 0.0621 E-score.

Turning to AATTGACT, the binding signal turned out to be 0.0673 E-score.

On to TCAAGTCA, for which the binding signal turned out to be 0.171 E-score.

On to AGGGAAAG, for which the binding signal turned out to be 0.114 E-score.

Take GTCAAGCA: the binding signal was determined as 0.0699 E-score.

As to CTTAAGGA, the binding signal was 0.265 E-score.

For TAAAGTCA, the binding signal came out at 0.0751 E-score.

In the case of GAAGTAAC, the binding signal amounted to 0.333 E-score.

For CGTCAAAG, the binding signal turned out to be 0.199 E-score.

With ACCGTTGA, the binding signal amounted to 0.123 E-score.

Consider ACTGACCT, for which the binding signal came to 0.0503 E-score.

GTCAGTCA: the binding signal turned out to be 0.0958 E-score.

Consider CTGTTGAC, for which the binding signal was 0.0669 E-score.

As for CGTAGTCA, the binding signal stood at 0.161 E-score.

On to GGGGTCAA, for which the binding signal turned out to be 0.0652 E-score.

With AAGGGTCA, the binding signal is 0.0922 E-score.

Turning to GTCAAGAA, the binding signal came out at 0.052 E-score.

For the sequence AAAGTCAA, the binding signal came to 0.118 E-score.

Take AAGTCAAG: the binding signal worked out at 0.0903 E-score.

In the case of AAGGAAGC, the binding signal is 0.175 E-score.

As for CGAAGGAA, the binding signal amounted to 0.3 E-score.

For GGGGGAAA, the binding signal stood at 0.147 E-score.

As to GCTTTCCC, the binding signal is 0.0912 E-score.

With GCGTCAAC, the binding signal is 0.192 E-score.

With TAGGGAAA, the binding signal turned out to be 0.0953 E-score.

Turning to CCTTTGAC, the binding signal came to 0.101 E-score.

Regarding AGTCAGAA, the binding signal was found to be 0.101 E-score.

Take AGGAAAGG: the binding signal amounted to 0.136 E-score.

As for AGTCTACG, the binding signal was found to be 0.115 E-score.

For the sequence ACGTTGAC, the binding signal stood at 0.127 E-score.

Turning to CTTGACCC, the binding signal turned out to be 0.0887 E-score.

As to TCAGTCAA, the binding signal was 0.0688 E-score.

In the case of CTTTGACC, the binding signal was 0.0526 E-score.

Regarding AAGTCAAT, the binding signal is 0.0507 E-score.

With CTGACTTC, the binding signal was 0.0589 E-score.

The next assay concerns the target GST-WRKY1(266-371) (Arabidopsis thaliana, UniProt Q9SI37 266-371). Described as above. The conditions noted are these: protein: recombinant; tags: GST; dsDNA, one strand shown. A digest of the protocol: as §1
On to CTTAGTCA, for which the binding signal turned out to be 0.424 E-score.

As for AGCGTTGA, the binding signal was 0.401 E-score.

As for GTCAAAGA, the binding signal stood at 0.469 E-score.

For the sequence GAGTTGAC, the binding signal is 0.476 E-score.

With AATTGACT, the binding signal was determined as 0.46 E-score.

Consider TCAAGTCA, for which the binding signal was found to be 0.453 E-score.

With GTCAAGCA, the binding signal amounted to 0.44 E-score.

Take CTTAAGGA: the binding signal stood at 0.07 E-score.

Turning to TAAAGTCA, the binding signal came to 0.465 E-score.

In the case of CGTCAAAG, the binding signal was found to be 0.427 E-score.

Turning to ACCGTTGA, the binding signal amounted to 0.404 E-score.

ACTGACCT: the binding signal stood at 0.407 E-score.

GTCAGTCA: the binding signal turned out to be 0.426 E-score.

Consider CTGTTGAC, for which the binding signal came to 0.48 E-score.

For CGTAGTCA, the binding signal was 0.405 E-score.

For the sequence GGGGTCAA, the binding signal turned out to be 0.481 E-score.

As to AAGGGTCA, the binding signal amounted to 0.409 E-score.

For GTCAAGAA, the binding signal came to 0.436 E-score.

As to AAAGTCAA, the binding signal was determined as 0.49 E-score.

AAGTCAAG: the binding signal was 0.479 E-score.

As to GCGTCAAC, the binding signal was determined as 0.443 E-score.

As for CCTTTGAC, the binding signal came to 0.475 E-score.

For AGTCAGAA, the binding signal was 0.416 E-score.

In the case of AGTCTACG, the binding signal was 0.401 E-score.

With ACGTTGAC, the binding signal was found to be 0.489 E-score.

For the sequence CTTGACCC, the binding signal was 0.477 E-score.

Regarding TCAGTCAA, the binding signal came out at 0.473 E-score.

CTTTGACC: the binding signal was 0.488 E-score.

In the case of AAGTCAAT, the binding signal came out at 0.481 E-score.

As to CTGACTTC, the binding signal was determined as 0.412 E-score.

The record behind these values is paper PMC4081100, “A DNA-binding-site landscape and regulatory network analysis for NAC transcription factors in Arabidopsis thaliana”.
